Experimental data reported in PubChem BioAssay (EPA / NIEHS).
Records with an inconclusive call do not appear. Activity calls are given as the source filed them. Rule for the calls, unless noted: active = hit-call score of the fitted dose curve at least 0.9, where 1 is the maximum; inconclusive = response in the unintended direction; inactive = score below 0.9.

Legend:
[1] = TOX21_p53_BLA_p2_viability: Viability Assessment in the Tox21 HCT-116 p53 Agonism Beta-lactamase Assay, Phase 2 (AID 2283591);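 note: compound exposure lasted 16 h at 37 °C; actives lower the ATP signal meaning cytotoxicity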
In short: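 Cytotoxicity readout: CellTiter-Glo ATP luminescence, 30 min at room temperature, after the beta-lactamase read. Cells were HCT116 exposed 16 h at 37C to compounds pin-transferred at 217-fold dilution from DMSO stocks.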

[2] = molecular target: Cellular tumor antigen p53 (Homo sapiens) (UniProt P04637); assay: TOX21_p53_BLA_p2_ratio: Tox21 HCT-116 p53 Agonism Beta-lactamase Assay, Ratio, Phase 2 (AID 2283592)
In short: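 Human colon HCT116 cells with an inducible p53 beta-lactamase reporter are exposed to test chemicals for 16 h at 37C. Reporter induction is read as the 460/530 nm emission ratio after CCF4-AM loading, normalized to DMSO.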

[3] = molecular target: Cellular tumor antigen p53 (Homo sapiens) (UniProt P04637); assay: TOX21_p53_BLA_p3_ratio: Tox21 HCT-116 p53 Agonism Beta-lactamase Assay, Ratio, Phase 3 (AID 2283596)
In short: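 HCT116 p53-bla cells (4000/well) given compound in DMSO (217-fold dilution) after 5 h, incubated 16 h at 37C. CCF4-AM substrate 2 h at room temperature; 460/530 nm emission ratio, gain fitted against DMSO.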

[4] = TOX21_p53_BLA_p4_viability: Viability Assessment in the Tox21 HCT-116 p53 Agonism Beta-lactamase Assay, Phase 4 (AID 2283597);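 note: hits lower the luminescence signal meaning cytotoxicity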
In short: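 Luminescent ATP readout (CellTiter-Glo, 30 min, room temperature) in the same wells as the p53 bla ratio. HCT116 cells were treated for 16 h at 37C with DMSO-dissolved compounds.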

[5] = molecular target: Cellular tumor antigen p53 (Homo sapiens) (UniProt P04637); assay: TOX21_p53_BLA_p5_ratio: Tox21 HCT-116 p53 Agonism Beta-lactamase Assay, Ratio, Phase 5 (AID 2283599)
In short: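 Beta-lactamase reporter ratio (blue 460 nm over green 530 nm, 405 nm excitation) after 2 h CCF4-AM loading, in HCT-116 cells exposed 16 h at 37 C to compounds pinned at 217-fold dilution. Increases relative to DMSO baseline scored.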

[6] = molecular target: Cellular tumor antigen p53 (Homo sapiens) (UniProt P04637); assay: TOX21_p53_BLA_p4_ratio: Tox21 HCT-116 p53 Agonism Beta-lactamase Assay, Ratio, Phase 4 (AID 2283601)
In short: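 Signal is the blue/green (460nm/530nm) ratio of cleaved versus uncleaved CCF4-AM substrate, read after 2 h substrate loading. Cells were HCT116 carrying the p53-responsive beta-lactamase reporter, dosed 16 h at 37C, 5% CO2; CellTiter-Glo measured in parallel.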

[7] = TOX21_p53_BLA_p5_viability: Viability Assessment in the Tox21 HCT-116 p53 Agonism Beta-lactamase Assay, Phase 5 (AID 2283600)
In short: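 Seeded cells (4000/well) settle 5 h before compound addition. Plates then incubate 16 h at 37C, receive FRET substrate for 2 h, and finally CellTiter-Glo, with luminescence measured after a 30 min room-temperature incubation.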

PGR (gene 5241) [8] = molecular target: PGR (gene 5241) (UniProt P06401); assay: TOX21_PR_BLA_Followup_Antagonist_ratio: Tox21 HEK293 Progesterone Receptor (PR) Antagonism Beta-lactamase Follow-Up Assay, Ratio (AID 2283934)
In short: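 PR-UAS-bla HEK293T cells, 3,000/well in 2% charcoal-stripped FBS, given compound plus 1nM R5020 agonist for 16 hr at 37C. Beta-lactamase FRET substrate 2 hours, ratio cleaved/uncleaved fluorescence; viability by CellTiter-Glo in same wells.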

[9] = TOX21_PR_BLA_Followup_Agonist_viability: Viability Assessment in the Tox21 HEK293 Progesterone Receptor (PR) Agonism Beta-lactamase Follow-Up Assay (AID 2283935);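 note: signal loss means lower viability so actives are cytotoxic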
In short: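 PR-UAS-bla HEK293T cells in 2% charcoal-stripped FBS medium, plated 6 hr before compound addition, exposed 16 hr at 37C. Viability read by CellTiter-Glo ATP luminescence after 30 min at room temperature, in the same wells as the beta-lactamase readout.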

[10] = TOX21_PR_BLA_Followup_Antagonist_viability: Viability Assessment in the Tox21 HEK293 Progesterone Receptor (PR) Antagonism Beta-lactamase Follow-Up Assay (AID 2283936);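 note: hits lower the luminescence signal meaning cytotoxicity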
In short: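 PR-UAS-bla HEK293T cells (3,000/well, 2% charcoal-stripped FBS) given compound plus R5020 agonist, 16 h at 37C. CellTiter-Glo added after bla read, 30 min at room temperature; luminescence loss indicates cytotoxicity.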

PGR (gene 5241) [11] = molecular target: PGR (gene 5241) (UniProt P06401); assay: TOX21_PR_LUC_Followup_Agonist: Tox21 HEK293 Progesterone Receptor (PR) Agonism Luciferase Follow-Up Assay (AID 2283937; active = hit-call score of the fitted dose curve at least 0.9, where 1 is the maximum; inactive = score below 0.9)
In short: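 HEK293-PR-A-luc cells, conditioned 5 days in 10% charcoal-stripped FBS medium, seeded 3,000/well for 5 h, then compound-treated 16 h at 37C. ONE-Glo luminescence read after 30 min at room temperature; gain of signal versus DMSO.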

PGR (gene 5241) [12] = molecular target: PGR (gene 5241) (UniProt P06401); assay: TOX21_PR_LUC_Followup_Antagonist: Tox21 HEK293 Progesterone Receptor (PR) Antagonism Luciferase Follow-Up Assay (AID 2283938);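 note: curve fitted upward as signal gain over DMSO baseline despite antagonist label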
In short: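 Luciferase reporter in HEK293-PR-A-luc cells: 16 h compound treatment at 37C, ONE-Glo luminescence detection, DMSO as negative control and baseline.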

[13] = TOX21_PR_LUC_Followup_Agonist_viability: Viability Assessment in the Tox21 HEK293 Progesterone Receptor (PR) Agonism Luciferase Follow-Up Assay (AID 2283941);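 note: loss of signal means cytotoxicity so actives lower viability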
In short: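 HEK293-PR-A-luc cells, kept in 10% charcoal-stripped FBS medium, were treated with compounds for 16 h at 37C. Viability read as cellular ATP by luciferase-coupled luminescence; loss of signal indicates cytotoxicity.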

Measured: AC50

Sequence of PGR (gene 5241) (P06401 whole entry, looked up): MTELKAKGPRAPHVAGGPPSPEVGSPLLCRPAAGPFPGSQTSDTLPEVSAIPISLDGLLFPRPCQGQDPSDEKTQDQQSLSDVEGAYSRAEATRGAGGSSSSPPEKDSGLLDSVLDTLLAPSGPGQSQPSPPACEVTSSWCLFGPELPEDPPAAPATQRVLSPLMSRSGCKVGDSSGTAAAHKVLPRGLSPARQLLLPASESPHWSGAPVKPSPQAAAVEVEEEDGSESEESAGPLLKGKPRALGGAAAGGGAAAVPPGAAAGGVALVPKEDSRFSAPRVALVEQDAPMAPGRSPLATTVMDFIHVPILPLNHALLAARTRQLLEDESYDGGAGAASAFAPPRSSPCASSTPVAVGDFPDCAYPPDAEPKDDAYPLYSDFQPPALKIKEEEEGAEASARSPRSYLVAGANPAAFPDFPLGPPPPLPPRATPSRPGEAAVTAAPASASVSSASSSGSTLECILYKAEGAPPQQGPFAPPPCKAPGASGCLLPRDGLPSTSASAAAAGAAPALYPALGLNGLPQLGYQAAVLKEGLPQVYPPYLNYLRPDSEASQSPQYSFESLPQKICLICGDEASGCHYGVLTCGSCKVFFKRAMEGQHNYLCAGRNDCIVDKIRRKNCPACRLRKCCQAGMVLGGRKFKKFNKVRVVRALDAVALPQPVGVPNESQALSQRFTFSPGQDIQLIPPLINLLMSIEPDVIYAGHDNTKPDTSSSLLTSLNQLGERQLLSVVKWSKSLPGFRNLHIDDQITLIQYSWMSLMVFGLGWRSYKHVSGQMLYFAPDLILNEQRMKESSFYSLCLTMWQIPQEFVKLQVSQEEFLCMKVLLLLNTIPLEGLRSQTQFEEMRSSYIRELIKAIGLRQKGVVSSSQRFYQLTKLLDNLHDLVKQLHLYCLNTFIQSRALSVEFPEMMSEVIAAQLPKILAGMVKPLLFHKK
Sequence of Cellular tumor antigen p53 (Homo sapiens) (P04637 whole entry, looked up): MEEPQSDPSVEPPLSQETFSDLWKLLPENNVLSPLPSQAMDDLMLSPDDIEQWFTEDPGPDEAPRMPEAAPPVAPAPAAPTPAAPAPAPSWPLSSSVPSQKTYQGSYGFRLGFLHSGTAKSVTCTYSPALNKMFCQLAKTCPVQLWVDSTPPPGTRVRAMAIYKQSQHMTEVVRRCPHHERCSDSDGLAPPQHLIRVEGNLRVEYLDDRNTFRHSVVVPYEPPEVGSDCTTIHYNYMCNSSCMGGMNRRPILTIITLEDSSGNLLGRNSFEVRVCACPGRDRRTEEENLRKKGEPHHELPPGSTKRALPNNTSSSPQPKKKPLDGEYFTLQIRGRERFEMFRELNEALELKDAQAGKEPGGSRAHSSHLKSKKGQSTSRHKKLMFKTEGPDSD

CCC/C=C/C=C/C(=O)O[C@H]1/C(=C/C(=O)OC)C[C@H]2C[C@H]([C@@H](C)O)OC(=O)C[C@H](O)C[C@@H]3C[C@H](OC(C)=O)C(C)(C)[C@](O)(C[C@@H]4C/C(=C/C(=O)OC)C[C@H](/C=C/C(C)(C)[C@]1(O)O2)O4)O3
inactive: [1] | [2] | [3] | [4] | [5] | [6]

CC(Cc1ccccc1)NCCn1cnc2c1c(=O)n(C)c(=O)n2C (configuration not stated)
inactive: [1] | [2] | [3] | [5] | [7] | [6]

CCC(C)Cl (configuration not stated)
inactive: [1] | [2] | [3] | [4] | [5] | [7] | [6]

COc1ccc(CN2CCNCC2)c(OC)c1OC
inactive: [1] | [2] | [3] | [4] | [7] | [6]

CCN(C)N=O
inactive: [1] | [2] | [3] | [4] | [5] | [6]

Cn1c(N)nc2c3cccnc3ccc21
inactive: [1] | [2] | [3] | [4] | [5] | [6]

COP(=O)(OC)OC(=CCl)c1cc(Cl)c(Cl)cc1Cl
inactive: [1] | [2] | [3] | [4] | [5] | [6]

CN1CCN(C(=O)O[C@H]2c3nccnc3C(=O)N2c2ccc(Cl)cn2)CC1
inactive: [1] | [2] | [3] | [4] | [7] | [6]

C#C[C@]1(O)C=C[C@H]2[C@@H]3CCC4=CC(=O)CC[C@@H]4[C@H]3CC[C@@]21CC
inactive: [1] | [2] | [3] | [4] | [6]

COP(=S)(OC)Oc1ccc([N+](=O)[O-])cc1Cl
inactive: [1] | [2] | [3] | [4] | [7] | [6]

NCCOS(=O)(=O)O
inactive: [1] | [2] | [3] | [5] | [7] | [6]

ClC=C(Cl)Cl
inactive: [1] | [2] | [3] | [4] | [5] | [6]

COC(C)(C)C
inactive: [1] | [2] | [3] | [4] | [5] | [7] | [6]

CC(=O)O[C@H]1CC[C@@]2(C)C(=CC[C@@H]3[C@@H]2CC[C@]2(C)C(=O)CC[C@@H]32)C1
inactive: [1] | [2] | [3] | [4] | [7] | [6] | PGR (gene 5241) [8] | [9] | [10] | PGR (gene 5241) [11] | PGR (gene 5241) [12] | [13]

C=CC(C)(CCC=C(C)C)OC(=O)c1ccccc1N (configuration not stated)
inactive: [1] | [2] | [3] | [5] | [7] | [6]

O=C(O)/C=C/C(=O)O
inactive: [1] | [2] | [3] | [5] | [7] | [6]

CCCC(C)(COC(N)=O)COC(N)=O
inactive: [1] | [2] | [3] | [4] | [5] | [7] | [6]

O=C(CCl)c1ccc(Oc2ccc(C(=O)CCl)cc2)cc1
active: [2] 43.4 µM | [6] 41.9 µM
inactive: [1] | [3] | [4] | [5]

C[C@H]1[C@@H]2Cc3ccc(O)cc3[C@@]1(C)CCN2C
inactive: [1] | [2] | [3] | [5] | [7] | [6]

CN(C)c1ccc(N(C)C)cc1
inactive: [1] | [2] | [3] | [4] | [5] | [6]

CCCSc1cc(OC)c(CCN)cc1OC
active: [2] 26.1 µM | [3] 48 µM | [5] 43.7 µM | [6] 24.4 µM
inactive: [1] | [7]

CC(=O)C1CCOC1=O (configuration not stated)
inactive: [1] | [2] | [3] | [5] | [7] | [6]

CN1[C@@H]2CC[C@H]1CC(O)C2 (some centres not stated)
inactive: [1] | [2] | [3] | [4] | [5] | [7] | [6]

CNC(=O)Oc1cc(C)cc(C(C)C)c1
inactive: [1] | [2] | [3] | [4] | [5] | [7] | [6]

OC(O)C(Cl)(Cl)Cl
inactive: [1] | [2] | [3] | [5] | [7] | [6]

C=CCSSCC=C
active: [3] 57.5 µM
inactive: [1] | [2] | [4] | [7]

C=CCN(C1=NCCN1)c1c(Cl)cccc1Cl
inactive: [1] | [2] | [3] | [5]

O=C1CCCCC1CN1CCCCC1 (configuration not stated)
inactive: [1] | [2] | [3] | [4] | [6]

CC(C)NCC(O)c1ccc(N)c(C#N)c1 (configuration not stated)
inactive: [1] | [2] | [3] | [5] | [7] | [6]

CCCC(=O)Cl
inactive: [1] | [2] | [3] | [4] | [7]

OP(O)c1ccccc1
inactive: [1] | [2] | [3] | [5] | [7] | [6]

C=CCOC(C)=O
inactive: [1] | [2] | [3] | [5] | [7] | [6]
